Results taken from the supplement of paper PMC11732987, “Enantioselective OTUD7B fragment discovery through chemoproteomics screening and high-throughput optimisation” (Communications Chemistry, 2025).
Values without a mark were called inactive.

Key:
Assay in all cases: log2 ratio of Biotin-Ahx-Ub-VS probe labelling (compound/DMSO); higher = less target engagement, active = hit call of the paper (q ≤ 0.05, log2 ratio ≤ -1)
Conditions in all cases: treatment time: 3 h
[1] = compound: ClCC(=O)NC1CCCc2ccccc12
Outline: (§1)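 HEK293T lysate (495 µg per sample, in Tris/CHAPS/IGEPAL buffer with protease inhibitors) was treated in triplicate with compound over a concentration series or DMSO for 3 h, then with Biotin-Ahx-Ub-VS (0.5 µM final) for 1 h. Labelled DUBs were NeutrAvidin-enriched, digested with LysC and trypsin, and run by diaPASEF LC-MS/MS. Spectronaut label-free protein quantities were global-median-normalised. Values are average log2 ratios compound/DMSO from an unpaired t-test, using proteins with ≥2 unique peptides.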

[2] = compound: ClCC(=O)N[C@@H]1CCCc2ccccc12
Outline: as §1

[3] = compound: ClCC(=O)N[C@H]1CCCc2ccccc12
Outline: as §1

[4] = compound: CCC1N(CCc2sccc12)C(=O)CCl
Outline: (§2)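 HEK293T lysate (495 µg per sample, in Tris/CHAPS/IGEPAL buffer with protease inhibitors) was exposed in triplicate to compound at 50 or 200 µM, or to DMSO, for 3 h, then to Biotin-Ahx-Ub-VS (0.5 µM final) for 1 h. The labelled DUBs were enriched on NeutrAvidin, digested with LysC and trypsin, and analysed by diaPASEF LC-MS/MS. Average base-two log ratios of compound over DMSO came from median-normalised label-free quantities by unpaired t-test. Only proteins with at least 2 unique peptides were used.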

[5] = compound: CN1c2ccccc2C(CS1(=O)=O)NC(=O)CCl
Outline: as §2

[6] = compound: Cl.ClCC(=O)N1CCc2ncncc2C1
Outline: as §2

[7] = compound: Cl.Cn1ncc2C(CCCc12)NC(=O)CCl
Outline: as §2

[8] = compound: ClCC(=O)NC1CCOc2ccccc12
Outline: as §2

[9] = compound: CCC1N(CCc2cc(OC)c(Cl)cc12)C(=O)CCl
Outline: as §2

[10] = compound: CCCC1N(CCc2cc(OC)c(OC)cc12)C(=O)CCl
Outline: as §2

[11] = compound: CN(Cc1cccc(Br)c1)C(=O)CCl
Outline: as §2

[12] = compound: CN(Cc1ccccc1)C(=O)CCl
Outline: as §2

[13] = compound: COc1ccc(CN(C)C(=O)CCl)cc1
Outline: as §2

[14] = compound: COc1cccc(CN(CCCc2ccccc2)C(=O)CCl)c1
Outline: as §2

[15] = compound: ClCC(=O)N1CCc2cc(Cl)c(Cl)cc2C1
Outline: as §2

[16] = compound: ClCC(=O)N1CCc2nc(ncc2C1)-c1ccccc1
Outline: as §2

[17] = compound: ClCC(=O)N1CCc2nocc2C1
Outline: as §2

[18] = compound: ClCC(=O)N1CCc2scc(Br)c2C1
Outline: as §2

[19] = compound: ClCC(=O)NC(C1CCCC1)c1cccs1
Outline: as §2

USP47 (UniProt Q96K76)
Chain of UniProt Q96K76 (Q96K76 whole entry): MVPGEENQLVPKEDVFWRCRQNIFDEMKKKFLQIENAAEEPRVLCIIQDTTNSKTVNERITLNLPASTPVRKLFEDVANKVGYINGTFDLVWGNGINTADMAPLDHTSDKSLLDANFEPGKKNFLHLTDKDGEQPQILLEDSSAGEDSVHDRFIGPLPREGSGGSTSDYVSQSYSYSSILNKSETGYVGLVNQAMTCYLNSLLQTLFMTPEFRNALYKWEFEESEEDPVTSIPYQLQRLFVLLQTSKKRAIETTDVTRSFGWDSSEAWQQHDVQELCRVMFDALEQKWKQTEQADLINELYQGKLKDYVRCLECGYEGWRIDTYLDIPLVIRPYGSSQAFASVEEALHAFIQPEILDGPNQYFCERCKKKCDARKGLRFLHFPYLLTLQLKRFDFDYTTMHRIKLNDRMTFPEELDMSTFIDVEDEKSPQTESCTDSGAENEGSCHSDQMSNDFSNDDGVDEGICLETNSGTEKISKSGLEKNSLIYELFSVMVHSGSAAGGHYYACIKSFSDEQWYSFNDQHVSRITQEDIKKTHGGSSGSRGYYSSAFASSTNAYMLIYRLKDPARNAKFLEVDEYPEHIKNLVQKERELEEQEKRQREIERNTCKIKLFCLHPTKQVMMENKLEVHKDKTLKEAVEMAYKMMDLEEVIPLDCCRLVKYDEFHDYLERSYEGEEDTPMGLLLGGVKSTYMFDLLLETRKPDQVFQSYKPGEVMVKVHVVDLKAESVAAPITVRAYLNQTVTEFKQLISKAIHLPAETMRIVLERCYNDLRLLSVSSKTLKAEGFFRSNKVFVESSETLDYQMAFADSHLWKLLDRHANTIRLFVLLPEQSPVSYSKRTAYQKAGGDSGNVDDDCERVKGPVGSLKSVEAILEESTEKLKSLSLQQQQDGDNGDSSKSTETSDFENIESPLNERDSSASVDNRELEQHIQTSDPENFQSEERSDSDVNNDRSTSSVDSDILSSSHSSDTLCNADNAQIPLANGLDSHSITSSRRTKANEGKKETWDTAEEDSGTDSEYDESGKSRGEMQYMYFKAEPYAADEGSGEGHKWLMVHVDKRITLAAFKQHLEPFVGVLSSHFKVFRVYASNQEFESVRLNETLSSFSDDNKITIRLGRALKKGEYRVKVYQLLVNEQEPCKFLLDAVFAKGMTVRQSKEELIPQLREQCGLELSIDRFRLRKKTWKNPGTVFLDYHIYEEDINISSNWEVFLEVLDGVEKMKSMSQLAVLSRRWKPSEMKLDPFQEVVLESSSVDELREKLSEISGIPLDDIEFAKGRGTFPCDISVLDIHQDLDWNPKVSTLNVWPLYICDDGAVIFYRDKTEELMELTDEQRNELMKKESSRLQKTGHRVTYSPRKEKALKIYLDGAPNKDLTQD
log2 ratio of Biotin-Ahx-Ub-VS probe labelling ([1]; compound concentration: 0.78uM): -0.835
log2 ratio of Biotin-Ahx-Ub-VS probe labelling ([1]; compound concentration: 1.56uM): -0.97
log2 ratio of Biotin-Ahx-Ub-VS probe labelling ([1]; compound concentration: 3.13uM): -1.96 (active)
log2 ratio of Biotin-Ahx-Ub-VS probe labelling ([1]; compound concentration: 6.25uM): -1.31 (active)
log2 ratio of Biotin-Ahx-Ub-VS probe labelling ([1]; compound concentration: 12.5uM): -2.62 (active)
log2 ratio of Biotin-Ahx-Ub-VS probe labelling ([1]; compound concentration: 25uM): -2.65 (active)
log2 ratio of Biotin-Ahx-Ub-VS probe labelling ([1]; compound concentration: 50uM): -1.54 (active)
log2 ratio of Biotin-Ahx-Ub-VS probe labelling ([1]; compound concentration: 100uM): -1.65 (active)
log2 ratio of Biotin-Ahx-Ub-VS probe labelling ([1]; compound concentration: 200uM): -1.87 (active)
log2 ratio of Biotin-Ahx-Ub-VS probe labelling ([2]; compound concentration: 0.78uM): -1.55 (active)
log2 ratio of Biotin-Ahx-Ub-VS probe labelling ([2]; compound concentration: 1.56uM): -0.399
log2 ratio of Biotin-Ahx-Ub-VS probe labelling ([2]; compound concentration: 3.13uM): -0.592
log2 ratio of Biotin-Ahx-Ub-VS probe labelling ([2]; compound concentration: 6.25uM): -0.585
log2 ratio of Biotin-Ahx-Ub-VS probe labelling ([2]; compound concentration: 12.5uM): -0.654
log2 ratio of Biotin-Ahx-Ub-VS probe labelling ([2]; compound concentration: 25uM): -0.26
log2 ratio of Biotin-Ahx-Ub-VS probe labelling ([2]; compound concentration: 50uM): -0.749
log2 ratio of Biotin-Ahx-Ub-VS probe labelling ([2]; compound concentration: 100uM): -0.609
log2 ratio of Biotin-Ahx-Ub-VS probe labelling ([2]; compound concentration: 200uM): 0.134
log2 ratio of Biotin-Ahx-Ub-VS probe labelling ([3]; compound concentration: 0.78uM): -0.545
log2 ratio of Biotin-Ahx-Ub-VS probe labelling ([3]; compound concentration: 1.56uM): -0.834
log2 ratio of Biotin-Ahx-Ub-VS probe labelling ([3]; compound concentration: 3.13uM): -0.514
log2 ratio of Biotin-Ahx-Ub-VS probe labelling ([3]; compound concentration: 6.25uM): -1.57 (active)
log2 ratio of Biotin-Ahx-Ub-VS probe labelling ([3]; compound concentration: 12.5uM): -0.725
log2 ratio of Biotin-Ahx-Ub-VS probe labelling ([3]; compound concentration: 25uM): -0.536
log2 ratio of Biotin-Ahx-Ub-VS probe labelling ([3]; compound concentration: 50uM): -0.911
log2 ratio of Biotin-Ahx-Ub-VS probe labelling ([3]; compound concentration: 100uM): -1.22 (active)
log2 ratio of Biotin-Ahx-Ub-VS probe labelling ([3]; compound concentration: 200uM): -0.929

PRPF8 (UniProt Q6P2Q9)
log2 ratio of Biotin-Ahx-Ub-VS probe labelling ([4]; compound concentration: 50uM): -0.0394
log2 ratio of Biotin-Ahx-Ub-VS probe labelling ([4]; compound concentration: 200uM): -0.112
log2 ratio of Biotin-Ahx-Ub-VS probe labelling ([5]; compound concentration: 50uM): -0.0921
log2 ratio of Biotin-Ahx-Ub-VS probe labelling ([5]; compound concentration: 200uM): -0.054
log2 ratio of Biotin-Ahx-Ub-VS probe labelling ([6]; compound concentration: 50uM): 0.0381
log2 ratio of Biotin-Ahx-Ub-VS probe labelling ([6]; compound concentration: 200uM): -0.119
log2 ratio of Biotin-Ahx-Ub-VS probe labelling ([7]; compound concentration: 50uM): 0.0788
log2 ratio of Biotin-Ahx-Ub-VS probe labelling ([7]; compound concentration: 200uM): 0.0562
log2 ratio of Biotin-Ahx-Ub-VS probe labelling ([8]; compound concentration: 50uM): 0.0594
log2 ratio of Biotin-Ahx-Ub-VS probe labelling ([8]; compound concentration: 200uM): -0.157
log2 ratio of Biotin-Ahx-Ub-VS probe labelling ([1]; compound concentration: 0.78uM): -0.034
log2 ratio of Biotin-Ahx-Ub-VS probe labelling ([1]; compound concentration: 1.56uM): -0.0309
log2 ratio of Biotin-Ahx-Ub-VS probe labelling ([1]; compound concentration: 3.13uM): -0.104
log2 ratio of Biotin-Ahx-Ub-VS probe labelling ([1]; compound concentration: 6.25uM): -0.01
log2 ratio of Biotin-Ahx-Ub-VS probe labelling ([1]; compound concentration: 12.5uM): -0.0322
log2 ratio of Biotin-Ahx-Ub-VS probe labelling ([1]; compound concentration: 25uM): -0.101
log2 ratio of Biotin-Ahx-Ub-VS probe labelling ([1]; compound concentration: 50uM): -0.0882
log2 ratio of Biotin-Ahx-Ub-VS probe labelling ([1]; compound concentration: 100uM): -0.0511
log2 ratio of Biotin-Ahx-Ub-VS probe labelling ([1]; compound concentration: 200uM): -0.0422
log2 ratio of Biotin-Ahx-Ub-VS probe labelling ([2]; compound concentration: 0.78uM): -0.0504
log2 ratio of Biotin-Ahx-Ub-VS probe labelling ([2]; compound concentration: 1.56uM): -0.022
log2 ratio of Biotin-Ahx-Ub-VS probe labelling ([2]; compound concentration: 3.13uM): -0.0939
log2 ratio of Biotin-Ahx-Ub-VS probe labelling ([2]; compound concentration: 6.25uM): -0.0748
log2 ratio of Biotin-Ahx-Ub-VS probe labelling ([2]; compound concentration: 12.5uM): -0.0604
log2 ratio of Biotin-Ahx-Ub-VS probe labelling ([2]; compound concentration: 25uM): -0.0428
log2 ratio of Biotin-Ahx-Ub-VS probe labelling ([2]; compound concentration: 50uM): -0.086
log2 ratio of Biotin-Ahx-Ub-VS probe labelling ([2]; compound concentration: 100uM): -0.0702
log2 ratio of Biotin-Ahx-Ub-VS probe labelling ([2]; compound concentration: 200uM): -0.137
log2 ratio of Biotin-Ahx-Ub-VS probe labelling ([3]; compound concentration: 0.78uM): -0.0339
log2 ratio of Biotin-Ahx-Ub-VS probe labelling ([3]; compound concentration: 1.56uM): -0.0293
log2 ratio of Biotin-Ahx-Ub-VS probe labelling ([3]; compound concentration: 3.13uM): -0.049
log2 ratio of Biotin-Ahx-Ub-VS probe labelling ([3]; compound concentration: 6.25uM): 0.0146
log2 ratio of Biotin-Ahx-Ub-VS probe labelling ([3]; compound concentration: 12.5uM): -0.0785
log2 ratio of Biotin-Ahx-Ub-VS probe labelling ([3]; compound concentration: 25uM): -0.109
log2 ratio of Biotin-Ahx-Ub-VS probe labelling ([3]; compound concentration: 50uM): -0.0661
log2 ratio of Biotin-Ahx-Ub-VS probe labelling ([3]; compound concentration: 100uM): -0.111
log2 ratio of Biotin-Ahx-Ub-VS probe labelling ([3]; compound concentration: 200uM): -0.149
log2 ratio of Biotin-Ahx-Ub-VS probe labelling ([9]; compound concentration: 50uM): 0.0405
log2 ratio of Biotin-Ahx-Ub-VS probe labelling ([9]; compound concentration: 200uM): 0.131
log2 ratio of Biotin-Ahx-Ub-VS probe labelling ([10]; compound concentration: 50uM): -0.0761
log2 ratio of Biotin-Ahx-Ub-VS probe labelling ([10]; compound concentration: 200uM): -0.182
log2 ratio of Biotin-Ahx-Ub-VS probe labelling ([11]; compound concentration: 50uM): -0.00418
log2 ratio of Biotin-Ahx-Ub-VS probe labelling ([11]; compound concentration: 200uM): 0.0824
log2 ratio of Biotin-Ahx-Ub-VS probe labelling ([12]; compound concentration: 50uM): -0.0842
log2 ratio of Biotin-Ahx-Ub-VS probe labelling ([12]; compound concentration: 200uM): 0.108
log2 ratio of Biotin-Ahx-Ub-VS probe labelling ([13]; compound concentration: 50uM): 0.0375
log2 ratio of Biotin-Ahx-Ub-VS probe labelling ([13]; compound concentration: 200uM): 0.065
log2 ratio of Biotin-Ahx-Ub-VS probe labelling ([14]; compound concentration: 50uM): 0.00751
log2 ratio of Biotin-Ahx-Ub-VS probe labelling ([14]; compound concentration: 200uM): 0.0603
log2 ratio of Biotin-Ahx-Ub-VS probe labelling ([15]; compound concentration: 50uM): 0.0965
log2 ratio of Biotin-Ahx-Ub-VS probe labelling ([15]; compound concentration: 200uM): 0.0914
log2 ratio of Biotin-Ahx-Ub-VS probe labelling ([16]; compound concentration: 50uM): 0.046
log2 ratio of Biotin-Ahx-Ub-VS probe labelling ([16]; compound concentration: 200uM): 0.0608
log2 ratio of Biotin-Ahx-Ub-VS probe labelling ([17]; compound concentration: 50uM): -0.0702
log2 ratio of Biotin-Ahx-Ub-VS probe labelling ([17]; compound concentration: 200uM): 0.00362
log2 ratio of Biotin-Ahx-Ub-VS probe labelling ([18]; compound concentration: 50uM): -0.00317
log2 ratio of Biotin-Ahx-Ub-VS probe labelling ([18]; compound concentration: 200uM): 0.0413
log2 ratio of Biotin-Ahx-Ub-VS probe labelling ([19]; compound concentration: 50uM): 0.122
log2 ratio of Biotin-Ahx-Ub-VS probe labelling ([19]; compound concentration: 200uM): -0.028
